About 230 (0.21%) of roughly 110,000 compounds showed an effect of 50% or more. Many of the other results were omitted from the sample, so strong results are more common in it than they were.
What follows are molecules tested against DPAP1 (Plasmodium falciparum, UniProt Q8IIJ9) (assay: primary screen, percent inhibition; read by cleavage of a fluorogenic dipeptide substrate; higher = more effect of the substance).
Set-up: species or system P. falciparum D10 trophozoite lysates; single well
Experimental: HTS was performed in black 384-well plates. The first and last two columns of each plate contained our negative (DMSO) and positive (10 μM JCP410) controls, and the 20 central columns the test compounds at 10 μM. Compounds were first diluted 50-fold into assay buffer (50 mM sodium acetate, 5 mM MgCl2, 10 mM β-mercaptoethanol, and 0.1% CHAPS, pH 5.5) from a 10 mM DMSO stock plates. One microliter of this 200 μM intermediate stock plate was dispensed into the assay plate. […] After 30 min, the reaction was quenched with 20 μL of 0.5 M acetic acid, and the fluorescent intensity measured at 523 nm (λex = 492 nm) using an Analyst HT multimode plate reader (Molecular Devices).
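Note: 30 min substrate incubation versus DMSO and 10 µM JCP410 controls.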

Sequence of DPAP1 (Q8IIJ9 whole entry, looked up): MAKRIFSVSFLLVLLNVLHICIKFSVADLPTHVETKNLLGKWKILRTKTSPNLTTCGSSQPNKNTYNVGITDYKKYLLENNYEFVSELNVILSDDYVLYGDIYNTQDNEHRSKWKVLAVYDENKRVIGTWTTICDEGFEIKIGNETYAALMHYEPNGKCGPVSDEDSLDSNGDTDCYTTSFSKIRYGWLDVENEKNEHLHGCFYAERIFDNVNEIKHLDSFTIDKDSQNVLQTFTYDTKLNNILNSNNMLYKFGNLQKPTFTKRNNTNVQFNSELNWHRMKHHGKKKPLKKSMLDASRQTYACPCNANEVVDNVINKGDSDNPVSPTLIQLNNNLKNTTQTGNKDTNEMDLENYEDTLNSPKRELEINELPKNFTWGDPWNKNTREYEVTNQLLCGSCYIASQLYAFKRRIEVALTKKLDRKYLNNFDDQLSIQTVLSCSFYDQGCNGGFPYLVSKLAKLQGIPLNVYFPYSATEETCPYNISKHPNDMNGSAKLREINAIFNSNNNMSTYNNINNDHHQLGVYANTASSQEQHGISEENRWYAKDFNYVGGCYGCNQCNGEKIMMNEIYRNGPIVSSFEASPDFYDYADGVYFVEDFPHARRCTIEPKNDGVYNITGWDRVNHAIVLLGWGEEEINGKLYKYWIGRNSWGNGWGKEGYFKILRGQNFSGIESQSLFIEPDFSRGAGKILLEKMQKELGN

Row | Compound | % Inhibition @ 10 uM
1 | COc1ccccc1-c1c(C)c(CC(C)C)nc(N)c1C#N | 0.5%
2 | COc1cc(C2NCCc3c2[nH]c2ccccc32)ccc1OC(C)C (stereo not shown) | 1.02%
3 | N=C1S/C(=C\c2ccco2)C(=O)N1c1nccs1 | -3.74%
4 | COc1ccc(-n2c(SCC(=O)N3CCOCC3)nc3sc4c(c3c2=O)CCC4)cc1 | 9.91%
5 | O=C(c1ccc(Cl)cc1)N1CCN(CCN2C(=O)c3cccc4cccc(c34)C2=O)CC1 | -5.31%
6 | c1ccc2nc3c(nc2c1)[nH]c1ccccc13 | -1.8%
7 | CN1CSC2=C(C#N)C(c3ccccc3)CC(=O)N2C1 (stereo not shown) | 32.9%
8 | COc1cccc(CN(C(=O)c2cc3ccccc3oc2=O)C2CCS(=O)(=O)C2)c1 (stereo not shown) | 0.366%
9 | N#CC1=C2SCN(C3CCCC3)CN2C(=O)CC1c1ccc(Cl)cc1 (stereo not shown) | 55.3%
10 | O=C(O)C1Nc2c(cccc2C(F)(F)F)C2C=CCC12 (stereo not shown) | 0.345%
11 | Cc1ccc2nc3c(cc(C(=O)NCC4CCCO4)c(=N)n3CCc3ccccc3)c(=O)n2c1 (stereo not shown) | 0.279%
12 | COC(=O)Nc1ccc(S(=O)(=O)N2CCN(c3ccccc3OC)CC2)cc1 | -5.13%
13 | Cc1ccc(NC(=O)CN2C(=O)S/C(=C\c3ccccc3O)C2=O)cc1 | 50.5%
14 | COc1cc(C(=O)NCc2cn3cccc(C)c3n2)cc(OC)c1OC | 3.3%
15 | CCc1c(C#N)c(SC)nc(C)c1C(=O)Nc1ccccc1 | 1.43%
16 | COc1cc2c(NCc3ccccc3)cc(O)c(CC(=O)Nc3ccccc3)c2cc1OC | 66.3%
17 | O=C(c1cccs1)c1conc1C(=O)c1ccc(Br)cc1 | 93.8%
18 | Cc1ccc(/C=C(\C#N)C(N)=S)o1 | 79.5%
19 | CCCCCc1nc(N)c(C#N)c(-c2ccccc2)c1CCCC | -5.9%
20 | Oc1nc(SCc2ccccc2)nc(O)c1Cc1ccccc1 | -2.12%
21 | CCOc1ccc(-c2cn3ncsc3n2)cc1 | 2.41%
22 | COc1ccc(C2=CC(c3ccc(F)c(Br)c3)n3nnnc3N2)cc1 (stereo not shown) | 1.73%
23 | Cc1ccc2oc(=O)c3cc(C(=O)N4CCC(C)CC4)sc3c2c1 | 0.809%
24 | Cc1cc(C)c2c(=O)n(CC(=O)NCc3ccccc3Cl)sc2n1 | 83.7%
25 | COc1cc(C2CC(=O)N3CN(Cc4ccccc4)CSC3=C2C#N)cc(Br)c1O (stereo not shown) | 57%
26 | CCOc1ccc(-c2cc(NC(=O)Cn3ncc4c(=O)oc5ccc(C)cc5c43)on2)cc1 | -5.25%

Row | Compound | % Inhibition @ 10 uM
27 | NS(=O)(=O)c1ccc(NC(=O)c2cccs2)cc1 | 7.24%
28 | O=C(CCN1C(=O)c2ccccc2C1=O)NCC1CCCO1 (stereo not shown) | -0.349%
29 | Cc1ccc(C2CC(=O)N3CN(CCC(C)C)CSC3=C2C#N)cc1 (stereo not shown) | 43.8%
30 | CCc1nccn1C(=O)c1cnn2c(C(F)F)cc(-c3ccccc3)nc12 | 75.7%
31 | COC(=O)c1ccc(Oc2nc(C)cc(N)n2)cc1 | -2.87%
32 | COc1cc(/C=C2/NC(=O)N(Cc3ccccc3F)C2=O)cc(Cl)c1O | -1.28%
33 | Cc1ccc(-c2nc3c4ccccc4nc(S)n3n2)cc1 | -7.62%
34 | Cc1cc(-c2ccco2)c(C#N)c(N)n1 | 1.38%
35 | O=c1[nH]c(=S)[nH]c2sc3c(c12)CCN(Cc1ccccc1)C3 | 1.4%
36 | COc1ccccc1NC(=O)C1=C(C)N=C2CCCC(O)=C2C1c1ccc(OC)c(OC)c1 (stereo not shown) | 2.51%
37 | N#Cc1c(-c2cccs2)cc(-c2ccccc2)nc1S | 20.6%
38 | CC1=C(C#N)C(c2ccccc2)C2=C(O)CC(C)(C)CC2=N1 (stereo not shown) | 2.41%
39 | O=C(Nc1nccs1)c1ccc(COc2ccccc2Cl)o1 | -5.98%
40 | O=C1/C(=C\c2ccccn2)CN(Cc2ccccc2)C/C1=C\c1ccccn1 | 55.7%
41 | CC(C)Cc1c(C#N)c(N)nc(S)c1C#N | 78.5%
42 | Nn1c(S)nnc1-c1ccccc1 | 1.63%
43 | CCC1(C)Cc2c(sc3nc(SC)nc(O)c23)CO1 (stereo not shown) | 8.9%
44 | Cn1c(S)nc2c(=O)oc3ccccc3c21 | 56.8%
45 | N#CC1=C(N)SC(N)=C(C#N)C1c1ccc(Cl)c(Cl)c1 | 40.5%
46 | O=C(CCCC(=O)c1ccccc1)NC(c1ccccc1)c1ccccc1 | -1.46%
47 | CCOc1cc(C2c3c(oc4ccccc4c3=O)C(=O)N2c2nc(C)c(C(=O)OC)s2)ccc1O (stereo not shown) | 69.6%
48 | COc1ccc(-c2coc3cc(OC)ccc3c2=O)c(O)c1 | 62.1%
49 | Cc1ccc(S(=O)(=O)N(CC(=O)NC2CC3CCC2C3)c2ccc(Cl)cc2)cc1 (stereo not shown) | -0.695%
50 | Cc1cc(C)c(C#N)c(Cl)n1 | 1.27%
51 | CCCNC(=O)Cn1nc(C)n2c(cc3cc(OC)ccc32)c1=O | 4.84%
52 | O=S(=O)(NC1CCc2ccccc21)c1ccc(-n2cnnn2)cc1 (stereo not shown) | -1.07%

Reference: article PMC6919601, “Identification of Plasmodium dipeptidyl aminopeptidase allosteric inhibitors by high throughput screening” (PLoS ONE, 2019)
